Vif-A3G inh – qHTS for Inhibitors of Vif-A3G Interactions: qHTS | DNA dC->dU-editing enzyme APOBEC-3G (Homo sapiens), Q9HC16 | Potency, µM (doses to about 46.1 µM), hits mostly inhibitors | HeLa A3G-eYFP + Vif (tagged APOBEC3G with the HIV-1 protein that degrades it), YFP fluorescence, overnight | AID 602310, 2012 | actives 0.076% (n = 410,000); note: nearly all actives have a fitted effect of over 60% in size
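HeLa cells stably expressing Vif and C-terminally eYFP-tagged A3G, seeded overnight at 37 deg C, then exposed to compound by pintool overnight at 37 deg C. Rise in yellow fluorescence (Ex 488/Em 500-530, Acumen) marks blocked Vif-driven A3G degradation.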
Vif-APOBEC3F blk – qHTS for Inhibitors of Vif-A3F Interactions: qHTS | HeLa A3F-eYFP + Vif (tagged APOBEC3F with the HIV-1 protein that degrades it), YFP fluorescence increase | Potency, µM (highest dose often 46.1 µM) | actives 0.2% (n = 390,000) | AID 602313, 2012; note: nearly all actives have a fitted effect of over 65% in size
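HeLa cells stably expressing A3F-eYFP plus Vif, plated and incubated overnight at 37 deg C, then exposed to compounds overnight at 37 deg C. Blocked degradation read as raised yellow fluorescence (Ex 488/Em 500-530).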
TSHR antagonist – Antagonists of the Thyroid Stimulating Hormone Receptor: HTS campaign | actives 0.2% (n = 330,000) | activity change, negative = inhibition, % at 11.5 µM | Thyrotropin receptor (Homo sapiens), P16473 | AID 504810, 2011 | TSHR-expressing cells, TSH-stimulated cAMP HTRF, 2 h; active compounds read low;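 active = activity change below a set negative limit, meaning inhibition stronger than a set level, cut at about -70% in these data; inconclusive = activity change between two set negative limits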
Target sequence (P16473 whole entry, looked up): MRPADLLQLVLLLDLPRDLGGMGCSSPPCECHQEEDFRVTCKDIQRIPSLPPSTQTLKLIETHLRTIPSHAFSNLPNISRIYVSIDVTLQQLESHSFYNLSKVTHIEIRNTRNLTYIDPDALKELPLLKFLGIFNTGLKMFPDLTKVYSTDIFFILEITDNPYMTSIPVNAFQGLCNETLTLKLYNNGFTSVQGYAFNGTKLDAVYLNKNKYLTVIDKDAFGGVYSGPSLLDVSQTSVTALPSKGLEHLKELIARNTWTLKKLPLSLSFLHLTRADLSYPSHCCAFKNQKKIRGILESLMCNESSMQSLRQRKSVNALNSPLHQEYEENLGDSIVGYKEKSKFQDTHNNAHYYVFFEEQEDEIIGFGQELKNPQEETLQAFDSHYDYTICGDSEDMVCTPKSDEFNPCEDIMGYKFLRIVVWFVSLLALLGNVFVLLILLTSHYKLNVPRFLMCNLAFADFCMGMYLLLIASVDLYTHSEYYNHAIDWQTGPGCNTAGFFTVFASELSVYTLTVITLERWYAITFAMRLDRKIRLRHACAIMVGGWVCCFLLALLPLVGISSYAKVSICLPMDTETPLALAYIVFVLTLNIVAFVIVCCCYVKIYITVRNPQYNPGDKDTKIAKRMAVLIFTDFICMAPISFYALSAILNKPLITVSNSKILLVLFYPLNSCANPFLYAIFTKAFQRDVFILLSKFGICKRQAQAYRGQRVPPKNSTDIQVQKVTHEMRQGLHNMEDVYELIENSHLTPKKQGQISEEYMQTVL
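Read-out is FRET at 665 nm (cryptate excitation 337 nm) from a cryptate-tagged anti-cAMP antibody, competed by cell cAMP against cAMP-d2. Compounds are tested on freshly harvested TSHR cells challenged with 4nM TSH (EC80) for 2 hours at 37 deg C.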
PLK1 PBD inh – qHTS for Inhibitors of PLK1-PDB (polo-like kinase 1 - polo-box domain): Primary Screen; Plk1 PBD binding of FITC phosphopeptide, fluorescence polarization; Potency, µM, actives largely listed as inhibitors; actives 2.8% (n = 360,000); note: series mostly up to about 57 µM; nearly all actives have a fitted effect of over 65% in size
VDR inhibitor – Inhibitors of the vitamin D receptor (VDR): qHTS. VDR-SRC2-3 peptide fluorescence polarization, 2 h. Potency, µM, usual class: inhibitors. actives 0.93% (n = 400,000). AID 504847, 2011
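Compounds are added to VDR with labelled SRC2-3 coactivator peptide and held 2 h at room temperature. Inhibition of the VDR–peptide interaction is then read as a change in fluorescence polarization.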
Hits are given with their value; . = inactive; ? = inconclusive; / = not tested or not shown; ! = not active in a repeat. Sampled rows, rich in hits. Any-hit rate of the full collection: about 3.1%. Unless noted, calls come from the whole dose curve; as a rule, active = well fitted curve in the direction sought with a large enough effect; inconclusive = small, poorly fitted or top-dose-only effect, or another doubt; inactive = no such curve, though single readings can be large; an effect the other way counts as inactive or inconclusive.

SMILES	Vif-A3G inh	Vif-APOBEC3F blk	TSHR antagonist	PLK1 PBD inh	VDR inhibitor
COCOc1c2c(c(OCOC)c3c(OCOC)cccc13)/C(=N/NS(C)(=O)=O)C1=C2CCCC1	/	/	/	/	.
CN(C)S(=O)(=O)c1cccc(-c2nn(-c3ccccc3)cc2/C=C2\SC(=S)NC2=O)c1	.	.	-74	21µM	.
CCOc1ccc(NC(=O)/C(C#N)=C/c2ccc(N3CCCC3)c(C)c2)cc1	3.98µM	2.51µM	.	.	.
O=C(Nc1nc(-c2ccccc2)ns1)c1ccncc1	.	.	.	8.4µM	?
Oc1ccc2ccccc2c1C=NC12CN3CCN(CN(C3)C1)C2	.	.	.	5.3µM	?
O=S(=O)(c1ccc(NC(=S)N2CCN(c3ccccc3F)CC2)cc1)N1CCOCC1	.	.	.	19µM	.
COc1ccc(-c2nc(CSCC(=O)NCC3CCCO3)c(C)o2)cc1OC (stereo not given)	.	.	.	.	.
Cc1ccccc1-c1ccc2ncnc(N3CCOCC3)c2c1	/	/	/	/	56µM
Cc1cn([C@H]2C[C@H](O)[C@@H](CNCc3cccn3-c3ccncc3)O2)c(=O)[nH]c1=O	.	.	/	1.1µM	/
Cc1ccc2c(c1)C(=O)[C@@]1(O)CCN(c3ccccc3)C1=N2	/	/	/	/	.
COc1cc(CCc2ccccc2)c(C(=O)O)c(O)c1CC=C(C)C	.	.	/	27µM	.
COc1ccc(OCCCC(=O)Nc2nc(-c3ccccn3)cs2)cc1	.	.	.	27µM	.
O=C(CCCCn1c(=O)c2ccccc2n(Cc2ccccc2F)c1=O)NCc1ccc2c(c1)OCO2	.	.	/	/	.
CCC1CN(C(=O)N2CCC(C(=O)Nc3ccccc3OC)CC2)c2ccccc2O1 (stereo not given)	.	.	.	27µM	?
COc1ccc(SCC(CC(C)C)N2CCN(C)CCC2=O)cc1 (stereo not given)	.	/	/	/	.
Cc1ccc2c(c1C)NC(C(=O)O)C1CC=CC21 (stereo not given)	.	.	.	19µM	.
CCCCCCCCCCCCCCCCSCC(COC)COP(=O)([O-])OCC[N+](C)(C)C (stereo not given)	/	/	/	/	.
CS[C@@H]1SC[C@H]2C(=O)N(C)C(C(C)C)C(=O)OC[C@@H](NC(=O)c3cnc4ccccc4n3)C(=O)N[C@@H](C)C(=O)N(C)[C@H]1C(=O)N(C)C(C(C)C)C(=O)OC[C@@H](NC(=O)c1cnc3ccccc3n1)C(=O)N[C@@H](C)C(=O)N2C (stereo not given in full)	/	/	/	/	.
COc1cc(OC)c(NS(=O)(=O)c2ccc3c(c2)NC(=O)CO3)cc1Cl	.	.	.	6.7µM	?
O=C(Nc1ccc(Br)cc1F)c1ccc2nsnc2c1	.	.	.	5.3µM	?
c1ccc(-c2cc(-c3ccccc3)on2)cc1	.	.	.	13.4µM	?
COc1ccc(C(=O)N2CCC[C@@]3(CCN(c4ccccc4)C3)C2)cc1	/	/	/	/	56.2µM
CC1(C)CC[C@]2(C(=O)n3ccnc3)CC[C@]3(C)[C@H](C(=O)C=C4[C@@]5(C)C=C(C#N)C(=O)C(C)(C)[C@@H]5CC[C@]43C)[C@@H]2C1	?	.	/	1.7µM	45µM
CCOc1ccccc1NC(=O)C(=O)NCCC1=CCCCC1	.	.	.	26.7µM	.
CCOc1cccc(CNc2ccc(O)cc2)c1OCc1ccc(Cl)cc1Cl	.	.	.	.	50.1µM
SMILES	Vif-A3G inh	Vif-APOBEC3F blk	TSHR antagonist	PLK1 PBD inh	VDR inhibitor
COc1ccc(NC(=O)CCCS(=O)(=O)c2nc(-c3ccc(OC)c(OC)c3)cc(C(F)(F)F)n2)cc1OC	?	.	/	/	79.4µM
CC(C)Cc1ccc(CN2CCCC(NC(=O)CCN3CCCCC3=O)C2)cc1 (stereo not given)	.	.	.	.	.
COCCNC(=S)NNc1ccccc1[N+](=O)[O-]	.	.	.	15µM	?
CN(C)c1ccc(/C=C2\C(=O)Nc3ccccc32)cc1	.	/	.	/	?
C=C1CCC2C(C)(C)[C@@H](O)CC[C@@]2(C)[C@@H]1COc1ccc2ccc(=O)oc2c1 (stereo not given in full)	.	.	-76	.	.
CC(OCCN(C)C)C(=O)C12CC3CC(CC(C3)C1)C2 (stereo not given)	.	.	.	.	.
COc1ccc(OCC2c3cc(OC)c(OC)cc3CCN2C(=O)c2c(F)cccc2F)cc1 (stereo not given)	.	.	/	/	.
CCNc1cc(O)ccc1C	.	.	.	.	79.4µM
COC(=O)C/C=C/[C@@H](C)[C@H](NC(=O)OCC(Cl)(Cl)Cl)c1ccc2ccccc2c1	/	/	/	/	.
COc1ccc(-c2ccc(CN3C(C)C(=O)N(Cc4cn(CCC5OCCO5)nn4)CCS3(=O)=O)cc2)cc1 (stereo not given)	.	.	/	42.3µM	/
CC(C)c1cccc(-c2ccc3c(c2)S(=O)(=O)c2cccc(C(=O)NCc4ccccc4Cl)c2C3=O)c1	.	11.2µM	.	.	.
Cc1cc(C)cc(NC(=O)CN(c2ccc(F)cc2)S(C)(=O)=O)c1	.	.	.	10.6µM	?
COC(=O)C(NS(=O)(=O)CCl)C(C)C (stereo not given)	.	/	/	/	.
CCOc1ccc(/C=C/C(=O)c2ccccc2)cc1	.	.	.	.	?
CCCCCCCCCCC1=C(C)C(=O)C(OC)=C(OC)C1=O	/	/	/	/	40µM!
O=C(Nc1cccnc1Cl)c1cnn2c1NC(=C1CC1)C=C2C(F)F	.	/	/	/	/
CCCCn1c(CNC(=O)c2ccc(OC)cc2)nnc1SCC(=O)Nc1ccccc1	.	.	/	/	.
O=C(O)c1cnc(-c2ccccc2)nc1Sc1ccc(Cl)cc1	.	.	.	21µM	.
Cc1ccc(SCCCCN2CCNCC2)cc1	.	.	.	17µM	.
COc1ccc(CN2CC[C@H]3C=CC[C@@H](C(=O)Nc4ccc(Cl)cc4Cl)[C@H]3C2=O)cc1OC	.	/	/	/	/
O=C(CNC(=O)c1ccccc1)OCC(=O)c1ccccc1	.	/	/	/	.
CC(=O)Nc1cc(-c2ccccc2)ccc1O	.	.	.	.	.
CC(=O)OCOC(=O)CNc1ccccc1OCCOc1ccccc1NCC(=O)OCOC(C)=O	/	/	/	/	.
CC1=C/C(=C\c2ccc(Br)o2)C(=O)O1	.	.	.	18.9µM	.
CC(C)CCn1c(SC(C)C#N)nc2ccccc2c1=O (stereo not given)	.	/	/	/	.
COc1cccc(C(=O)N(C)CC2CCN(CCc3cccc(C(F)(F)F)c3)CC2)c1	.	.	.	.	.
O=C(c1ccc2c(c1)OCO2)n1nnc2ccccc21	/	/	.	/	/
COc1ccc2c(c1)c1nc3ccccc3nc1n2Cc1ccc(OC)c(OC)c1	?	25µM	.	.	.
C[C@H]1CN([C@@H](C)CO)C(=O)CCCn2nncc2CO[C@H]1CN(C)S(=O)(=O)c1cccc(C#N)c1	.	.	/	.	/
